Drawing on ChEMBL document CHEMBL4513216, “Probing the Open Global Health Chemical Diversity Library for Multistage-Active Starting Points for Next-Generation Antimalarials” (ACS Infect Dis, 2020), this text covers INHIBITION for 105 compounds.

Screen size: about 69,000 compounds; about 8,600 (12%) showed an effect of 50% or more. The full list was thinned out, with strong results kept by preference.

For the experiment, the system named is Plasmodium berghei. Kind of experiment: Screen against P. berghei liver stage (PbLuc), transformed with Luciferase, at 10uM. Format: functional, HepG2. The note with it: tested at 10 uM.
Regarding `CN(C)S(=O)(=O)Nc1ccc(Oc2ccc3c(c2)OCO3)cc1`, the INHIBITION amounted to 41.2%. Take `Cc1cnc(N2CCC3(CC2)CC(N(C)Cc2ccncc2)C3)nc1`: the INHIBITION was 49.1%. Under `CN1CCN(C=C2N=C(c3cc(-c4ccc(F)cc4)n[nH]3)ON2)CC1` stands 50.5%; under `CC(C1CCN(C(=O)c2coc(CN3CCOCC3)c2)CC1)N(C)C` (stereo not given), 35.8%; under `COCC1CC2(CCN(Cc3cccc(C#N)c3)CC2)CN1C(C)C` (stereo not given), -11.2%. Next, `O=C(c1ccncc1F)N1CCc2ncnc(N3CCOCC3)c2CC1`: 5.44%; `CC(c1nc(C2CC2)no1)N1CCN(Cc2nnc(C3CC3)o2)CC1` (stereo not given): -51.5%.

Consider `Cc1ccc(N2CCC(C(O)c3cccs3)CC2)nn1` (stereo not given), for which the INHIBITION is reported as 56.3%. Take `Cc1cc(F)cc(S(=O)(=O)NCCCN2CCC(O)CC2)c1`: the INHIBITION is 25.1%. Consider `COc1ccsc1C(=O)N1CCCN(Cc2cscn2)CC1`, for which the INHIBITION was -51.5%.

For the compound `CCC(O)Cn1cc(C2=CCN(Cc3cc(O)nc(C)n3)CC2)cn1` (stereo not given), the INHIBITION came to 52%. For the compound `CS(=O)(=O)CCCSc1n[nH]c(-c2ccc3c(c2)CCC3)n1`, the INHIBITION is given as -18.8%.

As to `NC(=O)CCC1CCCN(c2ccc3ccc(F)cc3n2)C1` (stereo not given), the INHIBITION was -65.4%. Under `Cc1nc(C(=O)N2CCCC2c2cnn(C)c2)ccc1C#N` (stereo not given) stands 13.3%; under `Cc1ccc(C(C)NCc2cn(CCC(N)=O)c3ccccc23)cc1C` (stereo not given), 27.7%; under `Cc1c(C(=O)N2CCC(c3nc(C)n4ccsc34)CC2)cnn1C`, 42.6%.

Regarding `CCNc1nc2cn(-c3ccc(C)c(C)c3)c(=O)c-2c[nH]1`, the INHIBITION came out at -31.1%. Under `COCc1cccc(CNC(=O)c2c(C)noc2C(C)C)c1` stands 42.9%.

Take `Cc1nnc2n1CCN(Cc1ncc(-c3ccc(F)cc3)o1)C2`: the INHIBITION is reported as 46.1%. For the compound `CSc1[nH]nc(NC(=O)c2ccccc2)c1C#N`, the INHIBITION is on record as 23.1%. As to `CNc1nc(C2CCCN(C(=O)C(C)(C)OC)C2)nc2c1CN(C)CC2` (stereo not given), the INHIBITION stood at -12.9%. Take `O=C(O)C1CC2(CCN(c3nccc4ccccc34)CC2)CN1` (stereo not given): the INHIBITION stood at 93.1%.

For `CCn1nc(C)cc1NC(=O)CCn1nc(C)c2ccccc21`, the INHIBITION is on record as 20.9%. Turning to `Cc1nn(C)c(C)c1CNCc1cccnc1N1CCOCC1`, the INHIBITION is reported as 22.5%. For `Cc1nc(C2CCN(C(C)C)CC2)sc1Br`, the INHIBITION turned out to be 30.4%. Next, `Cn1c(CN2CCC(OCc3cccnc3)CC2)cc2ccccc21`: 56.2%.

For the compound `O=C(Nc1nc2c(s1)CN(S(=O)(=O)C1CC1)CC2)c1c(F)cccc1F`, the INHIBITION is -45.9%. With `CCC(Nc1nnnn1-c1ccccc1)C(=O)Nc1ccccc1C` (stereo not given), the INHIBITION is -19.1%. Under `CO[C@@H]1CO[C@@]2(CCCN(Cc3nc(C)cs3)C2)C1` stands 65.7%. On to `NC(=O)C1CCCN(c2ccc(CNC(=O)c3csnn3)cc2)C1` (stereo not given), for which the INHIBITION is on record as 44.1%. Take `Cc1nn(CCO)cc1CN1CCC(N2CCC(O)CC2)CC1`: the INHIBITION was determined as 50.5%. In the case of `Cn1cc(C(=O)N[C@@H]2CN(Cc3cccs3)[C@@H]3CCCO[C@@H]32)cn1`, the INHIBITION was 15.1%.

Regarding `O=C(c1cncs1)N1CCOC(c2cc(CCO)[nH]n2)C1` (stereo not given), the INHIBITION turned out to be -4.5%.

Regarding `CN(C)CCN1C(=O)CO[C@@H]2CN(c3ncc(F)cn3)C[C@H]21`, the INHIBITION was 17.2%.

Turning to `COc1ccc(-n2nc(C3CC3)nc2CCn2cnnn2)cc1`, the INHIBITION is listed as 52.5%. Next, `Cc1ccc(C(=O)N2CC[C@@H]3[C@H]2CCC(=O)N3CC2CC2)o1`: 37.9%. As for `O=C(c1ccc2cc[nH]c2c1)N1CCCN(Cc2cscn2)CC1`, the INHIBITION worked out at 13.6%.

Take `Cn1ccnc1CN1CCCN(C(=O)c2ccc3[nH]cnc3c2)CC1`: the INHIBITION amounted to 21%. On to `COc1cc(OC)cc(N2CCC(NC(=O)c3cccn3C)CC2)c1`, for which the INHIBITION was found to be 62.5%. Next, `CN1CCC(N(Cc2ccco2)S(=O)(=O)c2ccc(Br)cc2Cl)CC1`: 61.2%; `Cn1cccc1-c1nnc(C2(c3ccc4c(c3)OCO4)CCOCC2)o1`: 41.8%; `COc1ccnc(CNc2cc(C3CC3)ncn2)c1`: -47.2%. Turning to `Cn1cc(CN2C[C@@H]3COC[C@]3(CNC(=O)c3ccsc3)C2)cn1`, the INHIBITION is given as 34.7%.

Consider `Cc1cccn2cc(CNS(=O)(=O)N3CCOCC3)nc12`, for which the INHIBITION is given as 19.8%. Under `CCOc1ncccc1CNC(=O)N1CCC(n2cncn2)CC1` stands 11.4%; under `Cc1cc(N2CCOC(c3ccccn3)C2)nc(N)n1` (stereo not given), 2.6925%; under `CCn1nc(C)c2nc(C(C)C)nc(NCC(C)C)c21`, 47.4%. Under `CCCc1nc(CN(CCO)Cc2cc(Br)ccc2F)no1` stands 39.4%. Under `COc1ccccc1CC1CCCN(CCC#N)C1` (stereo not given) stands 9.32%. In the case of `O=C(c1ccncc1F)N1Cc2nc(COCC3CC3)oc2C1`, the INHIBITION is listed as 55.7%. `COc1cccc(CC(=O)NC2CCCc3cn[nH]c32)c1` (stereo not given): the INHIBITION was 33.4%. For the compound `NC1(CNC(=O)c2cc3ccccc3[nH]2)CCCC1`, the INHIBITION is reported as -8.28%. Next, `Cc1nn(C)c2nc(N(CCN(C)C)C3CCCC3)sc12`: 53%. Regarding `CCOc1ncccc1NC(=O)C1CCS(=O)(=O)C1` (stereo not given), the INHIBITION is listed as 11.9%.

Take `COCC1CN(Cc2ccc(C)s2)Cc2nnn(C)c21` (stereo not given): the INHIBITION is 21.4%.

Take `Cc1cc(C)n(C2CCCN(C(=O)c3csc(C4CC4)n3)C2)n1` (stereo not given): the INHIBITION is given as 34.7%. `Cc1ccc(CNC(=O)N2CCCC(NS(C)(=O)=O)C2)cc1` (stereo not given): the INHIBITION was 9.64%.

Turning to `Oc1cc(CC2COCCN(CC3(O)CCOCC3)C2)ncn1` (stereo not given), the INHIBITION is 6.26%. Next, `CSc1ccc(NC(=O)Cn2cc(NC(C)=O)cn2)cc1`: 33.7%; `O=C(Nc1ccccc1)C1=NOC2(CCCN(C(=O)C3CCCC3)C2)C1` (stereo not given): -31%; `COCc1nc(CNc2cccc(-c3csc(C)n3)c2)cs1`: 18.9%. Take `CC(C)CNC(=O)[C@H]1CCS(=O)(=O)[C@@H]2CN(Cc3ccc(F)cc3)C[C@H]12`: the INHIBITION came to -0.371%. As to `COCCC(=O)N1CCCC(c2nc(O)cc(-c3ccncc3)n2)C1` (stereo not given), the INHIBITION stood at 28%. Next, `CS(=O)(=O)NC1CCN(C(=O)NCc2ccccn2)CC1`: -27.9%. Next, `O=C(O)[C@@H]1CN(C(=O)CSCC2CC2)C[C@H]1c1ccccn1`: -87%; `Cc1cccc(OCCC(=O)N2CCN(CC(=O)NC3CC3)CC2)c1C`: 33.8%; `COCCOCC1(CNCc2cccc(OC)c2)C[C@@H](O)[C@@H](O)C1` (stereo not given in full): 12.4%.

For `CN(CCc1noc(C2CC2)n1)C(=O)CN1C(=O)COc2ccccc21`, the INHIBITION is -37.9%. Under `O=C(Cc1csc(Cc2ccccn2)n1)NCCCN1CCCC1=O` stands 17.5%. For the compound `c1cc(CN2C[C@H](OCC3CCOCC3)[C@H]3COC[C@H]32)cs1`, the INHIBITION worked out at 9.65%.

On to `O=C(c1csc(C2CC2)n1)N1CCCC1Cn1cccn1` (stereo not given), for which the INHIBITION is 1.78%. `CNC(=O)c1ccnc(CC2COc3c(cccc3OC)C2)c1` (stereo not given): the INHIBITION stood at -9.54%. Next, `CC(C)CS(=O)(=O)N1CCC2(CN(c3cccc(F)c3)C(=O)CN2C)C1` (stereo not given): 55.5%; `OC(COCc1cccs1)CN1CCc2c(ncn2C2CC2)C1` (stereo not given): 2.97%. In the case of `Cc1occc1C(=O)N1CCC2(CC1)NC(=O)CC2c1cnn(C)c1` (stereo not given), the INHIBITION is recorded as 42.1%.

In the case of `N#Cc1cccc(Oc2ccc(CN3CCCC3)cc2Cl)n1`, the INHIBITION stood at 55%. Under `CN(C)CCN1C[C@@H]2CN(C(=O)c3ccsc3)C[C@@H]2C1=O` stands 3.47%; under `COc1cccc(COc2nc(C(C)C)no2)c1`, 17.4%. Next, `CC(C)Sc1ncccc1C(=O)NCc1ccc(O)cc1`: 60.7%.

With `CN1CCCC1CNC(=O)CCCOc1ccc(I)cc1` (stereo not given), the INHIBITION is 18.625%. For `Cc1nn(C)c(N(C)C)c1CNCc1ccc(OCC(N)=O)cc1`, the INHIBITION was 3.45%. Consider `COc1ccc(CN2CC[C@H](O)[C@@H]2Cc2cnn(C)c2)cc1`, for which the INHIBITION is 47.4%. Turning to `COCCC(=O)N1C[C@@H]2CC[C@H]1CN(C1Cc3ccccc3C1)C2`, the INHIBITION is -20.6%. As to `Cc1nc(CN2C[C@H]3C[C@H](C(=O)NCC4CC4)N(C)[C@H]3C2)cs1`, the INHIBITION worked out at 19.8%. For the compound `CSc1ncccc1C(=O)N1C[C@@H]2CC[C@H]1CN(c1cnccn1)C2`, the INHIBITION amounted to 0.139%. As for `CC(=O)Nc1cccc(CN2CCN(C3=NCC(C)(C)S3)CC2)c1`, the INHIBITION was found to be 42.1%. Take `Cc1ccc(CNc2ccc(N3CCC(CO)CC3)cn2)o1`: the INHIBITION stood at 14.1%. Regarding `Cc1ccc(S(=O)(=O)NCCCN2CCC(O)CC2)c(F)c1`, the INHIBITION worked out at 41.4%. Regarding `CS(=O)(=O)N1CCOCC12CCN(Cc1ccc(F)cc1)CC2`, the INHIBITION was found to be 57.3%. As to `CNC(=O)c1sc2ccccc2c1C1CCN(c2cc(C)nc(C)n2)C1` (stereo not given), the INHIBITION turned out to be 74.9%. Next, `CCc1nc(C(=O)N2CCCC2)nn1-c1ccccc1Cl`: 67.3%; `COc1cc2nc3n(c(=O)c2cc1OC)CCN(C(=O)C1CCC1)CC3`: 23.4%; `CCCc1noc(CCC(=O)N2CCCC2Cn2cc(C)cn2)n1` (stereo not given): -13.5%. Turning to `O=C(c1cc(C2CCCCC2)no1)N1C[C@H]2CC(O)C[C@H]2C1` (stereo not given in full), the INHIBITION is reported as -15.1%. In the case of `CCN(Cc1noc(C2CCC2)n1)C(=O)CCc1cc2n(n1)CCNC2`, the INHIBITION is listed as 11.9%. `CC(C)C(c1cccnc1)N(C)C(=O)Cc1ccc(O)cc1` (stereo not given): the INHIBITION turned out to be -30%.

Take `Cc1ncc(CNCCO)c2cc(C(=O)c3ccc(Br)cc3)oc12`: the INHIBITION was found to be 59.2%. Under `CNC(=O)CCc1cc(C2CCNCC2)nc(C)n1` stands 27.8%; under `Cc1ncsc1C(=O)N(C)Cc1cccnc1`, -4.865%. Take `CCOCc1cnc2n1CCN(C(=O)c1ccccc1)C2C` (stereo not given): the INHIBITION is reported as 57.5%. Next, `O=C(NCc1ccnc(-n2cccn2)c1)C1CC(=O)N(CC2CC2)C1` (stereo not given): -25.9%. Next, `CN1CCC(Cc2cc(Nc3ccccn3)ncn2)CC1`: -14.1%. Under `COc1cc2[nH]c(C(=O)O)cc2c(OC)c1C` stands -13.1%; under `CN1CC(=O)N(c2cccnc2)CC12CCN(C(=O)c1cccnc1)C2` (stereo not given), -13.3%; under `c1cn(-c2ccc(CN3CCOC(Cn4cncn4)C3)cc2)cn1` (stereo not given), 27.6%.
